Test results as given in PubChem BioAssay (EPA / NIEHS).
Calls of active or inactive are those of the source. The calls were made as follows: active = hit-call score of the fitted dose curve at least 0.9, where 1 is the maximum; inactive = score below 0.9.

Experiments:
[1] = molecular target: Bile acid receptor (Homo sapiens) (UniProt Q96RI1); assay: ATG_IR1_CIS: Attagene CIS-FACTORIAL HepG2 Assay for human Nuclear Receptor Subfamily 1 Group H Member 4 (NR1H4), IR1 submotif (AID 2282946); details: IR1 reporter transcription, actives raise or lower the signal
Chain of Bile acid receptor (Homo sapiens) (Q96RI1 whole entry, looked up): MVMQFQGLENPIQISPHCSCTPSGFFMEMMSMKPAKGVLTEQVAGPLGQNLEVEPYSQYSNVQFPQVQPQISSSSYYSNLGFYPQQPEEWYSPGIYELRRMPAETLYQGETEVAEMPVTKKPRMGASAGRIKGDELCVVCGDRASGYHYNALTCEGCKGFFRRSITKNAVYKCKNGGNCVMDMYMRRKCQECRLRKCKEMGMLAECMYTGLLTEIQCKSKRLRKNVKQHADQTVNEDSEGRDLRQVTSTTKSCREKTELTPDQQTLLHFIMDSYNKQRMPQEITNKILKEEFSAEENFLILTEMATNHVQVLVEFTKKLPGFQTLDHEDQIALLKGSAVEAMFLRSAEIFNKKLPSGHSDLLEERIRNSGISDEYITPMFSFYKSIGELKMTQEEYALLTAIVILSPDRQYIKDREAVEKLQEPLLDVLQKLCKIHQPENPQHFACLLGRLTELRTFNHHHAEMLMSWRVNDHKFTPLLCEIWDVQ
Outline: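 Readout: reporter transcript levels by RT-PCR with fluorescent capillary electrophoresis, from HepG2 cells transiently transfected with multiplexed cis-regulated reporters and dosed 24 h. Gain- or loss-of-signal fitted versus DMSO negative control.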

[2] = ATG_GRE_CIS: Attagene CIS-FACTORIAL HepG2 Assay for human Glucocorticoid Response Elements (GRE) (AID 2282947); details: HepG2 GRE cis-reporter, Attagene multiplex mRNA; actives raise or lower the signal
Outline: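 HepG2, transient cis-reporter transfection, 24 h. Reporter mRNA: RT-PCR then CE, fluorescence. Fit both directions vs DMSO.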

[3] = ATG_ISRE_CIS: Attagene CIS-FACTORIAL HepG2 Assay for human Interferon Regulatory Factor 1 (IRF1) binding to an Interferon-Stimulated Response Element (ISRE) (AID 2282948); details: HepG2 ISRE cis-reporter (Attagene), mRNA transcription readout; actives raise or lower the signal
Outline: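 Uses HepG2 liver cells transfected with cis-regulated reporters and measures mRNA 24 h post-dosing through RT-PCR, primer-extension labelling and capillary electrophoresis, with DMSO as negative control.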

[4] = ATG_M_32_CIS: Attagene CIS-FACTORIAL HepG2 Assay for M32 Transcription Factor (Internal Marker) (AID 2282949); details: HepG2 Attagene cis-factorial M32 reporter, mRNA; actives raise or lower the signal;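 also: background control marker of the multiplexed CIS panel rather than a real target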
Outline: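 Using DMSO as baseline, bidirectional curve fits were applied to reporter mRNA signals. These came from transiently transfected HepG2 cells exposed for 24 h, with RNA analysed by RT-PCR, FAM primer extension, HpaI digestion and CE.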

[5] = ATG_M_06_CIS: Attagene CIS-FACTORIAL HepG2 Assay for M06 Transcription Factor (Internal Marker) (AID 2282950); details: HepG2 Attagene CIS-FACTORIAL M06 internal marker reporter; actives raise or lower the signal
Outline: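 Read-out is fluorescence of labelled reporter cDNA fragments resolved by capillary electrophoresis after RT-PCR. Cells: HepG2 carrying transfected cis-promoter reporter units, treated 24 h. Gain or loss of signal fitted relative to DMSO.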

[6] = molecular target: Hypoxia-inducible factor 1-alpha (Homo sapiens) (UniProt Q16665); assay: ATG_HIF1a_CIS: Attagene CIS-FACTORIAL HepG2 Assay for human Hypoxia Inducible Factor 1 (HIF1A) (AID 2282951); details: HepG2 Attagene cis-factorial HIF1a reporter transcription; actives raise or lower the signal
Chain of Hypoxia-inducible factor 1-alpha (Homo sapiens) (Q16665 whole entry, looked up): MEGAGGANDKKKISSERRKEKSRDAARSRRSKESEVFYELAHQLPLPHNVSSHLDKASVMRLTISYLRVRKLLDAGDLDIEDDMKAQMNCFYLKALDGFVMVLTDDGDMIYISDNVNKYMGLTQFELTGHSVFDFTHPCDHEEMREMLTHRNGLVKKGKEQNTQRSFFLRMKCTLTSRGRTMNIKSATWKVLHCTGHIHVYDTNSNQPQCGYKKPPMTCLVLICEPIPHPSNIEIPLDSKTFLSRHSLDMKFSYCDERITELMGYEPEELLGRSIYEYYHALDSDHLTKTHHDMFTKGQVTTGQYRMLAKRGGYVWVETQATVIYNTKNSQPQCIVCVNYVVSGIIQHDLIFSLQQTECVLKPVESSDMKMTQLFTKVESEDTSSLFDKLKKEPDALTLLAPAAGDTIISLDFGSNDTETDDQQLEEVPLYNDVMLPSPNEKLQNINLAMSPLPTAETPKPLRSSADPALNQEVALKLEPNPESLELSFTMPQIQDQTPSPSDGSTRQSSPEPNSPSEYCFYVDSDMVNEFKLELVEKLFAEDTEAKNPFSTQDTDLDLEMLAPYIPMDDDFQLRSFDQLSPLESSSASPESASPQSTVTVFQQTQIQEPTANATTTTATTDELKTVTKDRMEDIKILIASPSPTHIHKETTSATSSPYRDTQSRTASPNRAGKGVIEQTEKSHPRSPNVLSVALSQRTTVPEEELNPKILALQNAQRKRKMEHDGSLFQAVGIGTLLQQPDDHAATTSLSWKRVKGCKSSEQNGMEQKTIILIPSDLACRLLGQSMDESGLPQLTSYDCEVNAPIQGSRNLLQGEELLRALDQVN
Outline: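 Activity is fitted in both directions relative to DMSO. Reporter transcripts are read by RT-PCR, fluorescent primer extension and capillary electrophoresis after 24 h chemical treatment. The cells are HepG2 carrying transiently transfected cis-element-driven reporter units responding to endogenous factors.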

[7] = molecular target: Hepatocyte nuclear factor 6 (Homo sapiens) (UniProt Q9UBC0); assay: ATG_HNF6_CIS: Attagene CIS-FACTORIAL HepG2 Assay for human Hepatocyte Nuclear Factor 6 (HNF6) (AID 2282952); details: HepG2 Attagene cis-factorial HNF6 reporter transcription; actives raise or lower the signal
Chain of Hepatocyte nuclear factor 6 (Homo sapiens) (Q9UBC0 whole entry, looked up, the tested form may be a part): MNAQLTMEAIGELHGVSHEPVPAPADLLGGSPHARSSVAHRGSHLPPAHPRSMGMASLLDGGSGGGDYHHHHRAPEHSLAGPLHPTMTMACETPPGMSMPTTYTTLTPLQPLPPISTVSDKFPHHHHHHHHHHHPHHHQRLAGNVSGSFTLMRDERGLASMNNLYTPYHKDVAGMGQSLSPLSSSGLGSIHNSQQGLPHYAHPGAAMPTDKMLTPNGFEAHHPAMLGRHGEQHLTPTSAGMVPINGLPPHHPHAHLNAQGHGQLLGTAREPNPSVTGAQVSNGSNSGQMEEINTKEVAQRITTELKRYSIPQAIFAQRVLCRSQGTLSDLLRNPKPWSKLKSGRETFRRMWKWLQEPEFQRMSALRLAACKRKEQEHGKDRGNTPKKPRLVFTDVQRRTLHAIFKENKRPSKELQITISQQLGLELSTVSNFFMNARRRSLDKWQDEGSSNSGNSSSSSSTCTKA
Outline: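 First, HepG2 cells were transfected with the multiplexed cis reporter library and dosed with chemical for 24 h. Next, RNA was reverse-transcribed, PCR-amplified and fluorescently labelled. Finally, HpaI-digested fragments were read by capillary electrophoresis.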

[8] = ATG_MRE_CIS: Attagene CIS-FACTORIAL HepG2 Assay for human Metal Responsive Element (MRE) (AID 2282954); details: HepG2 MRE cis-reporter transcription, Attagene multiplex; actives raise or lower the signal
Outline: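 Readout: capillary electrophoresis of 6-FAM-labelled, HpaI-digested RT-PCR reporter products. System: HepG2 cells carrying transient multiplexed cis reporters, dosed 24 h. Analysis: bidirectional fit, DMSO baseline.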

[9] = molecular target: Heat shock factor protein 1 (Homo sapiens) (UniProt Q00613); assay: ATG_HSE_CIS: Attagene CIS-FACTORIAL HepG2 Assay for human Heat Shock Transcription Factor 1 (HSE) (AID 2282953); details: HepG2 HSE cis-reporter, Attagene RNA transcription; actives raise or lower the signal
Chain of Heat shock factor protein 1 (Homo sapiens) (Q00613 whole entry, looked up): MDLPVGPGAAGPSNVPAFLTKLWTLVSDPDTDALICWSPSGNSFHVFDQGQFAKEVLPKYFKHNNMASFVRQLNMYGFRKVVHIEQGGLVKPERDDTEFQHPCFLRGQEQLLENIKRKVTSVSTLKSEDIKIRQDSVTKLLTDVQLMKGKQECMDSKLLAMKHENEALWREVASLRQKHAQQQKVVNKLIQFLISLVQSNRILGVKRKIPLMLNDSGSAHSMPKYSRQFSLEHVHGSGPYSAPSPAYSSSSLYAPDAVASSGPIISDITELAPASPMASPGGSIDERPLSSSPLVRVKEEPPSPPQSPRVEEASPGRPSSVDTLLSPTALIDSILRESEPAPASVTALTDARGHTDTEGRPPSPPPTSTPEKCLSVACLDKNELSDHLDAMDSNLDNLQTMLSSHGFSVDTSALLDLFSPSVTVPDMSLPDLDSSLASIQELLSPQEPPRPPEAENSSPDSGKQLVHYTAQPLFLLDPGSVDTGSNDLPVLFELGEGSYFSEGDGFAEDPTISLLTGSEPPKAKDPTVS
Outline: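 HepG2, transient MRTU transfection, cis-promoter reporters (endogenous TF activity). 24 h compound. RNA → oligo(dT) RT → PCR → 6-FAM primer extension → HpaI cut → CE. Bidirectional fit vs DMSO.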

[10] = ATG_PBREM_CIS: Attagene CIS-FACTORIAL HepG2 Assay for human Phenobarbital-responsive Enhancer Module (PBREM) (AID 2282955); details: HepG2 PBREM cis-reporter, Attagene multiplexed transcription; actives raise or lower the signal
Outline: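 Endogenous transcription factor activity was read from reporter transcripts in transiently transfected human HepG2 liver cells after 24 h dosing. RT-PCR products were fluorescently labelled, HpaI-cut and sized by capillary electrophoresis; activity fitted bidirectionally against DMSO baseline.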

Row | SMILES | AC50 [1] | outcome [2] | outcome [3] | outcome [4] | outcome [5] | outcome [6] | outcome [7] | outcome [8] | outcome [1] | outcome [9] | outcome [10] | AC50 [3] | AC50 [6] | AC50 [9] | AC50 [8] | AC50 [10]
1 | CCCCCCCC/C=C\CCCCCCCC(=O)O | 32 µM (active) | inactive | inactive | inactive | inactive | inactive | inactive | inactive | – | – | – | – | – | – | – | –
2 | OCCCS | – | inactive | inactive | inactive | inactive | inactive | inactive | inactive | inactive | inactive | inactive | – | – | – | – | –
3 | O=C(Nc1cccc(C(F)(F)F)c1)c1cc(Br)cc(Br)c1O | 66.7 µM (active) | inactive | – | inactive | inactive | – | inactive | – | – | – | – | 100 µM (active) | 19.9 µM (active) | 46.2 µM (active) | 85.8 µM (active) | 1.89 µM (active)
4 | O=C1c2cccc(O)c2C(=O)c2c(O)cc(CO)cc21 | – | inactive | inactive | inactive | inactive | – | inactive | inactive | inactive | inactive | inactive | – | 24 µM (active) | – | – | –
5 | C/C=C\C/C=C/CCCCCCCCOC(C)=O | 122 µM (active) | – | – | inactive | inactive | inactive | inactive | – | – | – | inactive | 155 µM (active) | – | 156 µM (active) | 100 µM (active) | –
6 | C=C(C)C(=O)OCC(C)C | – | – | inactive | inactive | inactive | inactive | inactive | inactive | inactive | inactive | – | – | – | – | – | –
7 | CC(C)c1ccc2c(c1)CC[C@H]1[C@](C)(CN)CCC[C@]21C | – | inactive | inactive | inactive | inactive | – | inactive | – | inactive | – | – | – | – | – | 5.77 µM (active) | –
8 | O=C1OC(=O)c2cc(Oc3ccc4c(c3)C(=O)OC4=O)ccc21 | – | – | inactive | inactive | inactive | inactive | inactive | inactive | inactive | inactive | – | – | – | – | – | –
9 | CCCCCCCCCCCCCCCC[n+]1ccccc1 | – | inactive | – | inactive | – | inactive | inactive | inactive | inactive | inactive | – | 9.02 µM (active) | – | – | – | –
10 | Cc1cc(C)c(C)cc1C | – | – | inactive | inactive | inactive | inactive | inactive | inactive | inactive | inactive | – | – | – | – | – | –
11 | O=C(c1ccc(O)cc1)c1ccc(O)cc1O | – | inactive | inactive | inactive | – | inactive | inactive | inactive | inactive | inactive | inactive | – | – | – | – | –
12 | O=C(Cl)c1cc(C(=O)Cl)cc(C(=O)Cl)c1 | 153 µM (active) | – | inactive | inactive | inactive | inactive | inactive | inactive | – | – | – | – | – | 100 µM (active) | – | –
13 | O=S(=O)(O)c1ccccc1C=Cc1ccc(-c2ccc(C=Cc3ccccc3S(=O)(=O)O)cc2)cc1 | – | inactive | – | inactive | inactive | inactive | inactive | inactive | inactive | – | inactive | – | – | – | – | –
14 | CC(C)(C)c1ccc(OC(=O)c2ccccc2O)cc1 | – | inactive | – | inactive | inactive | inactive | inactive | inactive | inactive | inactive | inactive | – | – | – | – | –
15 | CC1=Nc2ccc3ccccc3c2C1(C)C | – | – | inactive | inactive | inactive | inactive | inactive | – | inactive | – | – | – | – | 147 µM (active) | 100 µM (active) | –
16 | CCCCCCCCCCCCCCCC(=O)OCC | – | inactive | – | inactive | inactive | – | inactive | inactive | inactive | – | – | – | – | – | – | –
17 | CCOc1nc(F)cc2nc(S(=O)(=O)Nc3c(Cl)cccc3C(=O)OC)nn12 | – | inactive | inactive | inactive | – | inactive | inactive | inactive | inactive | – | inactive | – | – | – | – | –
18 | C=CC=CC=CCCCCC | 40.4 µM (active) | inactive | inactive | inactive | – | inactive | inactive | – | – | inactive | – | – | – | – | – | –
19 | O=C1Nc2ccccc2C1(c1ccc(O)cc1)c1ccc(O)cc1 | 148 µM (active) | inactive | – | inactive | inactive | – | inactive | – | – | – | – | – | – | 163 µM (active) | 70.4 µM (active) | –
20 | CC(=O)[C@H]1[C@H](C#N)C[C@H]2[C@@H]3CC=C4C[C@@H](O)CC[C@]4(C)[C@H]3CC[C@@]21C | – | inactive | inactive | inactive | – | – | inactive | inactive | inactive | inactive | – | – | – | – | – | –
21 | CCCCOCCOC(=O)COc1nc(Cl)c(Cl)cc1Cl | – | inactive | inactive | inactive | – | inactive | inactive | inactive | inactive | inactive | – | – | – | – | – | –
22 | OC1OCCOC1O (stereo not given) | – | inactive | – | inactive | inactive | inactive | inactive | – | inactive | inactive | inactive | – | – | – | – | –
23 | CCc1nccnc1C | – | inactive | inactive | inactive | – | inactive | inactive | inactive | inactive | inactive | – | – | – | – | – | –
24 | CC1=NN(c2cc(S(=O)(=O)O)ccc2Cl)C(=O)C1N=Nc1ccccc1 (stereo not given) | – | inactive | inactive | inactive | inactive | – | inactive | inactive | inactive | – | inactive | – | – | – | – | –
25 | Cc1ccc(N/N=c2\c(=O)cc/c(=N/Nc3ccc(S(=O)(=O)O)cc3)c2=O)c(C)c1 | – | – | inactive | inactive | inactive | inactive | inactive | inactive | inactive | inactive | inactive | – | – | – | – | –
26 | CCCC(=O)OCc1ccccc1 | – | – | inactive | inactive | inactive | inactive | inactive | inactive | inactive | inactive | – | – | – | – | – | –
27 | Nc1cccc(C(F)(F)F)c1 | – | – | inactive | inactive | inactive | inactive | inactive | – | inactive | inactive | – | – | – | – | – | –
28 | O=Nc1ccc(O)cc1 | – | inactive | inactive | inactive | – | inactive | inactive | – | inactive | inactive | inactive | – | – | – | – | –
29 | CCOC(=O)c1ccccc1C(=C1C=C(Br)C(=O)C(Br)=C1)c1cc(Br)c(O)c(Br)c1 | 62.5 µM (active) | inactive | – | inactive | – | – | inactive | – | – | – | – | 28.8 µM (active) | 35.8 µM (active) | 20.6 µM (active) | 26.2 µM (active) | –
